These results are taken from PubChem BioAssay (NCI).

Several values for one entry are separate records, joined by “and”; a condition that tells them apart may be missing. Identical values can stand only once. This is part of a sample that, as a whole, favours compounds with a hit. Of some 83,000 tested, about 20% had one in any assay.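 Treatment: one concentration, 48 hours, 96-well format. Scoring: percent growth, with anything below 10 considered active.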 Activity calls are given as the source filed them.

In the experiment the test system is HL-60(TB) leukemia. The experiment in a line: NCI-60 one-dose screen, 48 h (100 = growth as untreated, 0 = no growth, -100 = all killed). Particulars: 10 µM unless noted.
Consider `CCOC(=O)N(O)c1ccc(/C=C/c2ccccc2)cc1`, for which the growth is 61.1% (inactive) and 43.9% (inactive).
Next, `CC(C)N(CCOc1cccc(-c2nc3sccn3c2-c2ccnc(S(C)(=O)=O)n2)c1)C(C)C`: 80.8% (inactive); `NCCSC(c1ccccc1)(c1ccccc1)c1ccccc1`: -17.3% (active); `O=C(Cc1ccccc1[N+](=O)[O-])c1ccc2c(c1)OCO2`: 99.7% (inactive).
For the compound `O=c1oc2ccccc2cc1C1=NN=C(SCc2ccccc2)SC1`, the growth was 102% (inactive).
Next, `O=c1sc2ncnc3ncn1c32`: 85.1% (inactive); `c1ccc(CNc2nc(Nc3ccc(-c4nc5ccccc5[nH]4)cc3)c3cn[nH]c3n2)cc1`: -4.71% (active).
With `O=C(CSc1nccc(Nc2ccc(S(=O)(=O)Nc3ccccn3)cc2)n1)c1ccc(Cl)cc1` the figure was 95.3% (inactive).
For the compound `N#Cc1cccc(F)c1`, the growth was 76.2% (inactive).
On to `COc1cc(NC(C)CCCN2C(=O)c3ccccc3C2=O)c2ncccc2c1OC` (stereo unspecified), for which the growth is -96.9% (active).
With `O=C(Nc1ccc(F)cc1F)c1cc(F)ccc1O` the figure was -25.4% (active).
As for `CCOC(=O)c1nc2c3ccccc3ccn2c1C(=O)OCC`, the growth is 97.1% (inactive).
With `O=C(OCc1ccc2cccc(O)c2n1)N1CCN(C(=O)c2cc3cc(F)ccc3[nH]2)CC1` the figure was -35.8% (active).
In the case of `Cc1ccccc1COc1ccc(-c2onc(C)c2-c2ccc(Cl)cc2)cc1`, the growth was 17.7% (inactive).
Next, `Oc1ccc(Cn2cc3c(c2-c2ccccc2)CCc2cnoc2-3)cc1`: 93.8% (inactive); `CN(C)c1ccc(C(=N)c2ccc(N(C)C)cc2)cc1`: 12.3% (inactive) and 6.84% (active).
